Over roughly 33,000 sequences, “E-score (-0.5 to 0.5)” has its median near -0.0034; the highest 2% begin near 0.25. For the sample, the highest values were picked, then their nearest neighbours and some sequences at random.
What follows are sequences tested against T1, Yap3 (UniProt P38749) (assay: PBM E-score (8-mer binding enrichment) (E-score (-0.5 to 0.5)); higher = stronger / more preferred TF binding). Conditions: protein concentration: 100 nM; construct: GST-full length.
T1 sequence: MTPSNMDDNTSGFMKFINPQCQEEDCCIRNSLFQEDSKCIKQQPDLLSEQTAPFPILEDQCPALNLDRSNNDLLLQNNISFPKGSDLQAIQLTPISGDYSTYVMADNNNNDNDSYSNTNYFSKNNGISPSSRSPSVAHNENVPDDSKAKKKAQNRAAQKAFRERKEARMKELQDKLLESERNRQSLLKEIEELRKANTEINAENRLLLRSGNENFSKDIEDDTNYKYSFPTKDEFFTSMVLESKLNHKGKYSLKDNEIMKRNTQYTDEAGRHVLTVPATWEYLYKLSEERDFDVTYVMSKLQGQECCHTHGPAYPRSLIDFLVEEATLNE
Outline: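 Full-length yeast transcription factors or their DNA-binding domains, GST-tagged and expressed with PURExpress, were applied at about 100-200 nM to universal all-10-mer Agilent arrays. These arrays had been made double-stranded by primer extension on fresh or once-stripped slides. Detection used fluorescent anti-GST, normalisation used masliner, and E-scores for ungapped eight-base words pooled with reverse complements came from the Universal PBM Analysis Suite.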

Sequence	PBM E-score
CCAAATTA	0.192
AAGGATTC	-0.129
CTGTATTC	0.128
ACTGATCA	0.131
AGCCGTGC	-0.233
AAGTTATA	0.175
AAATAATA	0.307
ACATACCC	0.0479
AACGCGCA	0.103
GAAATAAA	0.14
TCTAATAA	0.167
ATTACAAA	0.37
CTGAGACA	-0.0945
TCATATGA	0.317
GGATCAAA	0.111
AATGATAG	0.172
CCTAGTCA	0.0001
ATTGTATG	0.151
GGTAATCA	0.189
AACCAGCG	-0.0042
GAAGCCTC	-0.198
GGCTTGAA	0.0362
ACCATAAT	0.264
GGATACGA	0.0439
TATGGTCA	0.0184

Sequence	PBM E-score
GCTAATTA	0.279
CCACTAAG	0.0472
TGACTGCA	-0.167
TAATGTAA	0.312
CAGCCTAA	-0.12
CTTATTTA	0.11
ATTACACC	0.215
AATATGGG	0.0708
TCATGGGA	0.00531
TCCTAAAA	-0.115
GGACCAAC	-0.182
TTCAAAAA	0.0865
ATTAAATG	0.266
CTCTAGAA	-0.214
GAAAATTA	0.207
AAGGCCCC	-0.285
CGGCGTAC	-0.15
GCGATGAC	0.0826
TCATTCGA	0.195
ATTTAATA	0.302
CGGTGTGA	0.115
ATTAGTCA	0.42
CTATTTGA	0.27
AGTATATG	0.157
CAGGCAAG	-0.0287

Sequence	PBM E-score
GGAACAAC	0.157
CATAAGAG	-0.071
ACATCCTC	-0.0125
GGGTAAAC	0.0445
ATGGTTCC	0.0898
CAAAGTCA	0.0697
AAATTGGT	0.244
GTAATTAA	0.259
CCAACAGC	0.0293
GAAAATCC	0.0305
AATGCATA	0.0923
CCAATTAG	0.177
CGAACAAA	0.303
AAAGATCT	-0.0503
CGGATTGC	0.0717
CGTAGATA	0.0847
ACTCGTTC	-0.0576
AGAATAAT	0.24
AAGTTATT	0.174
GCTTTGTA	0.259
AGAGTTAG	-0.0808
GAATGGAA	0.131
CGCTCACC	-0.0419
CGACAACG	0.0404
ACCAATTA	0.274

Sequence	PBM E-score
ATTAAAGG	0.199
GCCAGTCC	-0.343
CATGAATA	0.0196
AAAGAGCA	0.132
GCGATTTA	0.0749
AGCAAGTG	-0.0827
CCTCAAAC	0.0235
GAACTAAA	0.0567
AAATATAC	0.19
ATAAGAAT	0.207
CATTTTCC	0.193
AACGGAAT	0.262
GTATGAGA	0.158
CCCTTGAC	-0.0534
AATAAGAT	0.075
AAGTCCGC	-0.104
CCTAATTA	0.136
GATGAGTA	0.181
ATCATAAG	0.247
GCCTTTTA	-0.0778
CTGTGAAA	0.264
ATTAGTCC	0.207
AGGATGAA	0.0231
CATAATAA	0.105
GTGAGCTA	0.0321

Sequence	PBM E-score
GACTGAAA	0.0541
CAGCCCCC	-0.384
ATCGGGCG	-0.21
CCTAAATA	-0.122
ACGTAGTC	-0.262
TAGTGGGA	-0.0516
CTTATAAA	0.187
GCGCGCTA	0.257
AGTGCTCG	-0.11
AAGATGAT	0.0727
GTCGCACA	-0.0581
AGTCGCAC	-0.233
ATACTTCA	0.0363
GTCGCGAA	-0.0136
TAAGTATA	0.275
ATTAGTGG	0.243
AAAATAGA	0.256
AGTCGCGA	0.272
ATTATTTA	0.289
GTAGCCGA	-0.114
GTAATATA	0.354
ACGCTATC	0.109
TTATATAA	0.418
GTATTAAC	0.0508
TATGCGAA	0.0891

Sequence	PBM E-score
ATCCCATA	-0.106
ATTGGCTC	0.0983
CGTACAAA	0.108
ATTTTAAA	0.282
GGCGAAAA	0.256
AAATTATG	0.208
AATGATTA	0.325
AATAATGA	0.0556
GAAATATC	0.0879
AACCATAT	0.266
CATACGTA	0.156
AAATAATT	0.287
CCAGAAAC	0.0139
GCAGAGAC	-0.322
AACAAAAA	0.307
CCACCAGC	-0.0909
GACACCGA	-0.136
AATATTGC	0.202
GAACTCGC	0.0628
CTTGTTAC	0.0269
GCGGCTCA	0.0715
AACCACCG	-0.0601
CTACCATA	0.152
AAACGGTA	0.301
CTCAGTTA	-0.0635

Sequence	PBM E-score
AATTTCTG	0.089
ATTATGTG	0.291
GTATCTTA	0.267
AACCATAA	0.15
ATAACCTG	-0.0425
GAACCCGA	-0.121
GTGTGAAA	0.133
TAAAAAAA	0.0893
ATTAATCG	0.191
ATAAGAAC	0.289
ACGAAGAT	0.0321
AGAAATCA	0.0967
GTATATTA	0.211
ACATGTAG	0.302
CCAACCGG	-0.193
AATTCACA	0.238
AATTATCT	0.237
GACAGGTC	-0.226
AGAATAAG	0.11
AGTATTAC	0.26
CGTGGCTC	-0.321
CATGTAAA	0.0358
GCACACGC	-0.0783
ATATGCGG	0.0287
TGAGTAAA	0.161

Sequence	PBM E-score
GGATATTA	0.0994
CTGCACTC	0.0431
AGACATCC	-0.152
AATGCAGT	0.0696
AATAATCA	0.11
CTCGAACC	-0.0728
ATTAATCC	0.0925
AAAATTTG	0.0972
GATACACC	0.161
CATTACGA	0.149
AATTTACA	0.155
AATATGGA	0.123
AAAGGTCG	-0.0514
CTTTAATA	0.285
ATCCAAAG	0.165
AATTTGAT	0.0887
AAGTCATC	-0.0947
TCCATCCA	-0.0216
ACGTCAGC	0.0264
ATTATGTC	0.198
CCGGAAAA	0.106
AGTAATCC	0.102
CGGTCGCC	-0.2
AAACGGAA	0.263
GAATGATA	0.295

Sequence	PBM E-score
ATACCTAC	-0.0217
ACTATAAA	0.237
GGTAGTCA	-0.176
ATCCGATG	0.0814
CAGAGAAA	0.278
GTATATAC	0.0969
AAAAGTAG	0.105
GTATAAGA	0.0832
AAACAAAA	0.185
ATGTAAGG	0.129
ACGCTTAT	-0.04
GGCTTGAC	0.0242
AATTTTAC	0.258
AATCATGG	0.127
GCTTCCCC	-0.346
GGCGGGGA	0.233
CGGAAGAC	-0.00677
ATAATTAT	0.302
ATAGAGCA	0.0256
CAAATTTA	0.203
AATAATGC	0.216
CGATTAGC	-0.102
AACTTCGG	0.13
CTTGTTTA	0.0644
CGATAGAA	0.0788

Sequence	PBM E-score
AATGATAA	0.177
AGCTGTAA	0.0402
AACGCGCT	-0.012
AACTCAAA	0.187
TAAACTAA	0.282
GTAGTCAA	-0.0796
ATTATCGA	0.132
CGCTGGTC	-0.307
TATATAAA	0.274
ATACGTAA	0.266
TTGGCCAA	-0.0814
GCCTGCCC	-0.297
CGGCAGGC	-0.189
ACCTTCAC	0.00082
ACTGTAAA	0.257
CATTTGAC	0.0765
ATAAAGTA	0.286
CGCGTGGA	-0.183
ATATAGAC	0.123
CACTAACA	0.162
GAAGTCGA	0.0787
ATACGTTA	0.0384
CAAAAATC	0.051
ATATTCAC	0.254
AGAAATTA	0.202

Sequence	PBM E-score
GTATAAAA	0.287
ATAAAAGG	-0.011
AGCAAGAT	0.14
AAACTAAA	0.261
AATTATAG	0.234
AAACTGCT	-0.156
CATGAACC	0.0622
GACAAGAA	0.127
GGTCAGTA	-0.139
GTTCACGA	0.0641
AAGAATTG	0.171
ATTATAAT	0.319
ACTTGGGC	-0.119
ATAAATAT	0.267
GAGTGGAC	-0.0806
ATTATCTG	0.119
ACCTTCAG	-0.0617
ATACGGAA	0.185
GTTTATTA	0.268
AAAATAGC	-0.0905
CAAATGAC	0.0524
TACGTAAA	0.319
ATGGATAG	0.0546
ACTTATAG	-0.0355
ATCAGTTA	0.272

Sequence	PBM E-score
CAGAATCA	0.0924
CCAGGTCC	-0.307
CCTTCTCG	-0.134
ATGACTAG	0.07
GAAATGAA	0.289
ATTAGATG	0.261
TATTTCCA	0.00077
ACAAATTG	0.173
ACCATAAG	-0.0758
CATTAAAA	0.281
CACGGCCG	-0.0612
ACGAACCA	0.266
ACAATTAC	0.203
TCGGGGAA	0.0864
AACAGAAA	0.157
ACATTGTC	0.261
GTCCGTTA	0.107
AGGTCGAT	0.167
TTGTACAA	0.185
ATGAGTAA	0.284
AATATTAG	0.239
GGTATAAA	0.239
CAAATATC	0.285
AAATGATT	0.19
CTATATCA	0.264

Sequence	PBM E-score
CAATACTA	0.0409
TCTGCTAA	0.0116
ACCAAAAT	0.0693
GCATAAAA	0.147
AATGCATT	0.258
CAGTTTGC	0.124
ATAAACAA	0.279
GCTAATAA	0.144
GTGGTAAA	-0.0974
ATAACACG	0.137
GTGCCCAA	-0.0496
ATTTTCAG	0.286
GTAATTCA	0.177
AATGTGAT	0.232
TAATATAA	0.344
CTCTAAAC	0.167
AGAGGAAG	-0.0758
ATGATTAA	0.274
CAAAAATA	0.332
GGAAAAAA	0.248
CCGTGGAA	-0.00863
GGCTACAC	-0.166
ATTTATTC	0.212
AACGGATA	0.255
AAATGATA	0.275

Sequence	PBM E-score
GACGCGCC	-0.119
ATTAGACG	0.104
TACTAAAA	0.255
TGCTAGAA	-0.0446
AGTGAAGG	0.0123
AACATACG	0.183
AGTGATCC	-0.0505
AATATTAT	0.333
ACTAAGAC	-0.0709
ACGAAAAA	0.0676
CTTAATCA	0.166
CTAATTGA	0.0727
GATTGGAC	0.0901
CTACTCTA	0.148
CTATTTTC	0.114
TCTTGTAA	0.118
GGCTGGGA	-0.103
TGATTAAA	0.113
CGCTGCTC	-0.133

— the supplement of paper PMC3334620
